Results taken from PubChem BioAssay.
Active and inactive are the calls of the source.

Key:
Albumin (Bos taurus) = Albumin (Bos taurus) (UniProt P02769); assay: bovine serum albumin binders on microarray, profiling panel, artefact control for SMM control protein annotation, biochemical, small-molecule microarray, Alexa647 label, 635/667 nm fluorescence (AID 1118); conditions: BSA-A647 binding, fluorescence 635 nm, higher = more signal;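 further: score merges 667 nm emission intensity and signal-to-noise per printed compound spot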
Chain of Albumin (Bos taurus) (P02769 whole entry, looked up): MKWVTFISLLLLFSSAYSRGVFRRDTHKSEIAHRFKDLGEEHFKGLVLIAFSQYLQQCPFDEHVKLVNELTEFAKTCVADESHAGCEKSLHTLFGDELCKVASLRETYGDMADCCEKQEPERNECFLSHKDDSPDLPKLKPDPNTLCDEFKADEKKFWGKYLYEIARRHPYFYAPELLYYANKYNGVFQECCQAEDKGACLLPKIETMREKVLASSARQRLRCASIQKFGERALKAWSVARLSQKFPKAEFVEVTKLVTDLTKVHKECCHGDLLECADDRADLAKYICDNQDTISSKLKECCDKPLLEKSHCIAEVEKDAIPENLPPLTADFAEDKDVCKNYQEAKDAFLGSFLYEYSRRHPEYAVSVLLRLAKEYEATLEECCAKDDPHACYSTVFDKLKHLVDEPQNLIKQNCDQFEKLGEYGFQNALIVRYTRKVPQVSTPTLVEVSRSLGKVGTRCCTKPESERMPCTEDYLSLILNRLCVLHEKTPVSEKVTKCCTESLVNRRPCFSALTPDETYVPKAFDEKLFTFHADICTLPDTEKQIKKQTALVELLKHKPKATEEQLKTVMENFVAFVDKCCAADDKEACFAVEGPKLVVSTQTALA

[1] = small-molecule microarray binders of probe aXIP, primary screen, biochemical, NeuroSMM set, 635/667 nm fluorescence (AID 1119); conditions: higher = more signal, called active from +8 up or from −8 down;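 further: probe is the protein aXip251-270 applied at 1 µg/mL to compound-printed slides; binding of probe to printed compounds measured as 667 nm fluorescence plus signal to noise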
[2] = small-molecule binders of probe aNOTCH3, primary screen, biochemical, small-molecule microarray, 635/667 nm fluorescence (AID 1120); conditions: higher = more signal;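 further: probe is a biotin-tagged antibody raised against NOTCH3 rather than NOTCH3 protein; score merges spot fluorescence near 667 nm with spot signal to noise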
[3] = small-molecule binders of probe aNOTCH2, primary screen, biochemical, small-molecule microarray, 635/667 nm fluorescence (AID 1121); conditions: higher = more signal;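 further: score merges feature fluorescence read at 667 nm with its signal to noise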
[4] = target: Carbonic anhydrase 2 (Homo sapiens) (UniProt P00918); assay: CAII small-molecule binders, profiling panel, biochemical, small-molecule microarray, Alexa647-labelled CAII (AID 1122); conditions: CAII-A647 binding fluorescence, higher = more signal
[5] = COS7 lysate on small-molecule microarray, probe aHis, 635 nm (AID 1123); conditions: COS7 cell lysate, fluorescence, higher = more signal;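 further: z-score combines 667nm fluorescence intensity with signal-to-noise per printed compound spot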
[6] = compound binding in COS7 lysate, probe aLAP1, primary screen, cell lysate, small-molecule microarray (AID 1124); conditions: probe aLAP1, fluorescence, higher = more signal;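 further: lysate comes from COS7 cells expressing LAP1 and is applied at 0.3 µg/mL; score merges spot fluorescence near 667 nm with signal-to-noise over triplicate slides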
Sam68 (KHDRBS1) = assay: Sam68 small-molecule binders, primary screen, biochemical, small-molecule microarray, 635 nm fluorescence (AID 1125); conditions: small-molecule microarray binding, higher = more signal;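 further: score merges 667 nm channel intensity with signal to noise over triplicate slides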
[7] = tested on: Chordin-like protein 2 (CHRDL2); assay: CHRDL2 small-molecule binders, primary screen, biochemical, small-molecule microarray, 635 nm fluorescence (AID 1126); conditions: small-molecule microarray binding, fluorescence 635 nm; higher = more signal;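 further: printed compound slides probed with Chrdl2 protein at 4 µg/mL for 1 h at 4 C; score merges 667 nm emission intensity with signal to noise over three replicate slides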
[8] = target: Concanavalin-A (Canavalia ensiformis) (UniProt P02866); assay: ConA small-molecule binders, primary screen, artefact control for SMM control protein annotation, biochemical, small-molecule microarray, Alexa647 label, 635 nm (AID 1127); conditions: ConA-A647 binding fluorescence, higher = more signal;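 further: z combines 667 nm emission intensity with signal-to-noise across three replicate slides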
Chain of Concanavalin-A (Canavalia ensiformis) (P02866 whole entry, looked up): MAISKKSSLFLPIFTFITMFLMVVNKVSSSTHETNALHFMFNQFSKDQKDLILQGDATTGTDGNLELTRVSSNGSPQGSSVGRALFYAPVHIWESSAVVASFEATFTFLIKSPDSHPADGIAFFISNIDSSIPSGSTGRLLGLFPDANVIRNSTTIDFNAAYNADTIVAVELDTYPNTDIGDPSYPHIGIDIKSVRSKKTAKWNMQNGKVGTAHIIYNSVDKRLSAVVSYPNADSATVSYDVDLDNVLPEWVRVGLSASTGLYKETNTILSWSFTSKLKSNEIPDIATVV

COc1ccc(C#Cc2ccc3c(c2)[C@]2(C(=O)N3)[C@H](c3ccc(O)cc3)N3[C@H](c4ccccc4)[C@H](c4ccccc4)OC(=O)[C@H]3[C@@H]2C(=O)O)cc1
composite z-score (Albumin (Bos taurus)): 0.496 | composite Z-score [1]: 0.708 (inactive) | composite z-score [2]: 0.277 | composite z-score [3]: 0.163 | composite z-score [4]: 0.614 | composite z-score [5]: 1.23 | composite z-score [6]: 0.483 | composite z-score (Sam68 (KHDRBS1)): 0.964 | composite z-score [7]: 0.111 | composite z-score [8]: 0.868

CCCCC(O)C1C=CC2C(=O)N(c3ccccc3)C(=O)C2N1Nc1ccc(C(C)C)cc1 (stereo not given)
composite z-score (Albumin (Bos taurus)): 0.898 | composite Z-score [1]: -0.535 (inactive) | composite z-score [2]: 0.315 | composite z-score [3]: -0.0073 | composite z-score [4]: 0.712 | composite z-score [5]: 2.85 | composite z-score [6]: 0.201 | composite z-score (Sam68 (KHDRBS1)): 1.32 | composite z-score [7]: -0.408 | composite z-score [8]: 1.07

O=C(NCCCCCNC(=O)/C(Cc1ccccc1)=N/O)OCc1ccccc1
composite z-score (Albumin (Bos taurus)): -0.0396 | composite Z-score [1]: -0.136 (inactive) | composite z-score [2]: -0.165 | composite z-score [3]: -0.195 | composite z-score [4]: -0.162 | composite z-score [5]: -0.564 | composite z-score [6]: 0.148 | composite z-score (Sam68 (KHDRBS1)): -0.0603 | composite z-score [7]: 0.366 | composite z-score [8]: -0.485

CCOC(=O)C[C@H]1[C@H](OC(=O)c2cc3ccccc3oc2=O)[C@@H](NC(=O)Cc2ccc(OC)cc2)c2cc(OCCCO)ccc2N1C(=O)c1ccc2ccccc2n1
composite z-score (Albumin (Bos taurus)): -0.116 | composite Z-score [1]: -0.431 (inactive) | composite z-score [2]: -0.152 | composite z-score [3]: -0.0666 | composite z-score [4]: 0.353 | composite z-score [5]: 0.303 | composite z-score [6]: 0.096 | composite z-score (Sam68 (KHDRBS1)): 0.206 | composite z-score [7]: 0.583 | composite z-score [8]: 0.0304

COC(=O)c1c2oc(c1C(=O)OC)C(=O)N(C)Cc1cn(nn1)C[C@H](Cc1ccccc1)NC(=O)N[C@H](CO)CC2
composite z-score (Albumin (Bos taurus)): -0.56 | composite Z-score [1]: -0.2 (inactive) | composite z-score [2]: -0.155 | composite z-score [3]: -0.18 | composite z-score [4]: -0.41 | composite z-score [5]: -0.69 | composite z-score [6]: -0.161 | composite z-score (Sam68 (KHDRBS1)): -0.947 | composite z-score [7]: -0.516 | composite z-score [8]: -1.17

O=C(CS)NCCCCCNC(=O)[C@@H]1C[C@@H]2C(=O)N3CCC[C@H]3C(=O)N2[C@@H]1c1cccc(OCCO)c1
composite z-score (Albumin (Bos taurus)): -0.105 | composite Z-score [1]: 1.11 (inactive) | composite z-score [2]: -0.284 | composite z-score [3]: -0.258 | composite z-score [4]: 0.747 | composite z-score [5]: 2.18 | composite z-score [6]: 0.503 | composite z-score (Sam68 (KHDRBS1)): 0.246 | composite z-score [7]: 0.712 | composite z-score [8]: 0.91

O=C1O[C@H](c2ccccc2)[C@H](c2ccccc2)N2[C@H]1[C@@H](C(=O)O)[C@]1(C(=O)Nc3ccc(C#CC4=CCCCC4)cc31)[C@H]2c1ccc(O)cc1
composite z-score (Albumin (Bos taurus)): 0.562 | composite Z-score [1]: 0.235 (inactive) | composite z-score [2]: 0.0445 | composite z-score [3]: -0.105 | composite z-score [4]: 0.627 | composite z-score [5]: 1.51 | composite z-score [6]: 0.384 | composite z-score (Sam68 (KHDRBS1)): 0.712 | composite z-score [7]: 0.285 | composite z-score [8]: 0.997

CN1C(=O)C2C=CC(C(O)c3cccc4ccccc34)N(N3CCCCC3)C2C1=O (stereo not given)
composite z-score (Albumin (Bos taurus)): 0.918 | composite Z-score [1]: 0.353 (inactive) | composite z-score [2]: 0.246 | composite z-score [3]: 0.0502 | composite z-score [4]: 0.586 | composite z-score [5]: 2.75 | composite z-score [6]: 0.59 | composite z-score (Sam68 (KHDRBS1)): 1.31 | composite z-score [7]: -0.227 | composite z-score [8]: 1.17

COC(=O)[C@@]1(Cc2ccccc2)[C@@H]2C(=CC(=O)[C@H]2CC(=O)C(=O)N(C)C)CN1C(=O)c1ccccc1
composite z-score (Albumin (Bos taurus)): 0.93 | composite Z-score [1]: -0.0478 (inactive) | composite z-score [2]: 0.462 | composite z-score [3]: 0.23 | composite z-score [4]: 0.808 | composite z-score [5]: 2.61 | composite z-score [6]: 0.931 | composite z-score (Sam68 (KHDRBS1)): 1.2 | composite z-score [7]: -0.202 | composite z-score [8]: 1.08

CCOc1cc(C(O)C2C=CC3C(=O)N(C)C(=O)C3N2Nc2ccccc2)ccc1O (stereo not given)
composite z-score (Albumin (Bos taurus)): 1.04 | composite Z-score [1]: 0.765 (inactive) | composite z-score [2]: 0.194 | composite z-score [3]: 0.0931 | composite z-score [4]: 0.827 | composite z-score [5]: 1.28 | composite z-score [6]: -0.438 | composite z-score (Sam68 (KHDRBS1)): 1.22 | composite z-score [7]: 0.0675 | composite z-score [8]: 0.947

COC(=O)CCCCCCC(=O)Nc1ccc(NC(=O)CCCC[P+](c2ccccc2)(c2ccccc2)c2ccccc2)cc1
composite z-score (Albumin (Bos taurus)): -0.637 | composite Z-score [1]: 0.0895 (inactive) | composite z-score [2]: 0.116 | composite z-score [3]: -0.134 | composite z-score [4]: -0.281 | composite z-score [5]: -0.478 | composite z-score [6]: 0.116 | composite z-score (Sam68 (KHDRBS1)): 0.559 | composite z-score [7]: 1.26 | composite z-score [8]: 0.0666

[N-]=[N+]=Nc1ccccc1[C@H]1OC(c2ccc(OCCCO)cc2)=N[C@@]1(CCS(=O)(=O)c1ccccc1)C(=O)NCCN1CCOCC1
composite z-score (Albumin (Bos taurus)): 0.189 | composite Z-score [1]: -0.363 (inactive) | composite z-score [2]: 0.189 | composite z-score [3]: 0.069 | composite z-score [4]: 0.449 | composite z-score [5]: 1.72 | composite z-score [6]: 0.503 | composite z-score (Sam68 (KHDRBS1)): 1.31 | composite z-score [7]: 0.577 | composite z-score [8]: 0.923

CCOC(=O)C[C@H]1[C@H](OC(=O)Cc2ccc3c(c2)OCO3)[C@@H](NC(=O)CC(C)C)c2cc(OCCCO)ccc2N1C(=O)Cc1ccc(OC)cc1
composite z-score (Albumin (Bos taurus)): 0.779 | composite Z-score [1]: -0.867 (inactive) | composite z-score [2]: -0.0328 | composite z-score [3]: -0.0288 | composite z-score [4]: 0.0138 | composite z-score [5]: 0.775 | composite z-score [6]: 0.166 | composite z-score (Sam68 (KHDRBS1)): 0.282 | composite z-score [7]: -0.226 | composite z-score [8]: -0.622

CCOC(=O)C1=CC[C@@H](c2cccc(Cl)c2)N(S(=O)(=O)c2ccc(C)cc2)C1
composite z-score (Albumin (Bos taurus)): 0.839 | composite Z-score [1]: -0.659 (inactive) | composite z-score [2]: -0.0661 | composite z-score [3]: -0.0488 | composite z-score [4]: 0.685 | composite z-score [5]: 2.15 | composite z-score [6]: 0.568 | composite z-score (Sam68 (KHDRBS1)): 0.674 | composite z-score [7]: 0.0917 | composite z-score [8]: 0.721

C=C(C)c1cc2c(c(CCCCCC)n1)[Si](C(C)C)(C(C)C)OC2
composite z-score (Albumin (Bos taurus)): -0.923 | composite Z-score [1]: -0.335 (inactive) | composite z-score [2]: -0.296 | composite z-score [3]: -0.146 | composite z-score [4]: -0.484 | composite z-score [5]: -0.369 | composite z-score [6]: -0.603 | composite z-score (Sam68 (KHDRBS1)): -0.631 | composite z-score [7]: -1.41 | composite z-score [8]: -0.277

C=CCOC(=O)[C@H]1[C@@H]2C(=O)O[C@@H](c3ccccc3)[C@@H](c3ccccc3)N2[C@@H](c2ccc(OCCOC(=O)[C@@H]3C[C@@H]4C(=O)N5CCC[C@H]5C(=O)N4[C@@H]3c3ccc(O)cc3)cc2)[C@]12C(=O)Nc1ccc(I)cc12
composite z-score (Albumin (Bos taurus)): -0.572 | composite Z-score [1]: 0.486 (inactive) | composite z-score [2]: -0.33 | composite z-score [3]: -0.118 | composite z-score [4]: 0.0118 | composite z-score [5]: 0.897 | composite z-score [6]: 0.163 | composite z-score (Sam68 (KHDRBS1)): 0.27 | composite z-score [7]: 0.851 | composite z-score [8]: 1.01
